In PubChem BioAssay (NCI):
The panel holds about 79,000 compounds, 15% with a hit somewhere; the sample as a whole holds those more often. Calls of active or inactive are those of the source. Cut-off read from the data, not from the text of the source: active = growth inhibition above about 70%; inactive = the rest.

What was measured:
[1] = NCI Yeast Anticancer Drug Screen. Data for the rad50 strain (AID 155);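 note: 0% = growth of vehicle-only cultures of the same strain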; details: S. cerevisiae rad50 strain growth inhibition; at 50.0 µM; stronger effect = higher value
Outline: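 Cells are treated with compound, grown, and their growth is then scored against vehicle-only cultures of the same repair-deficient yeast strain.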

[2] = NCI Yeast Anticancer Drug Screen. Data for the mec2-1 strain (AID 157); details: S. cerevisiae mec2-1 strain, at 50.0 µM, stronger effect = higher value
Outline: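 Strain: mec2-1 (DNA repair/cell cycle alteration). Compound exposure, then growth measured; inhibition expressed relative to vehicle.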

[3] = NCI Yeast Anticancer Drug Screen. Data for the sgs1 mgt1 strain (AID 161);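 note: 0% = growth of cultures given vehicle only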; details: S. cerevisiae sgs1 mgt1 strain, at 50.0 µM, stronger effect = higher value
Outline: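 Test agents were incubated with a DNA-repair-mutant yeast strain. Growth was then read and compared against vehicle-treated controls.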

[4] = NCI Yeast Anticancer Drug Screen. Data for the cln2 rad14 strain (AID 165);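 note: 0% = growth equal to vehicle treated cultures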; details: S. cerevisiae cln2 rad14 strain, at 50.0 µM, stronger effect = higher value
Outline: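 Compounds are applied to the cln2 rad14 yeast strain, and growth is then compared with that of vehicle-treated cultures to give inhibition.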

[5] = NCI Yeast Anticancer Drug Screen. Data for the bub3 strain (AID 167); details: S. cerevisiae bub3 mutant strain, at 50.0 µM, stronger effect = higher value
Outline: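 Part of a panel of yeast mutants defective in DNA damage repair or cell cycle regulation. Each strain is grown with compound, and inhibition is calculated relative to solvent-treated cultures.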

[6] = NCI Yeast Anticancer Drug Screen. Data for the mlh1 rad18 strain (AID 175); details: S. cerevisiae mlh1 rad18 strain growth inhibition; at 50.0 µM; stronger effect = higher value
Outline: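 Read-out is yeast growth inhibition, calculated against vehicle-only controls. The compound was applied to a strain engineered with DNA damage repair alterations.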

Measured: growth inhibition

O=C(O)COc1ccccc1C1CCCCC1
inactive: [1] 0.15% | [2] 7.6% | [3] 6.25% | [4] -4.9% | [5] -18.6% | [6] -2.2%

COc1cc(O)c(C(=O)CC(C)=O)c(OC)c1
inactive: [1] -14.9% | [2] -14.8% | [3] -3.7% | [4] -0.9% | [5] 10.9% | [6] -11.7%

CC(=O)OCc1nc2ncnc(N)c2[nH]1
inactive: [1] 0.5% | [2] -5.65% | [3] -11.4% | [4] -52.4% | [5] -3.4% | [6] -4.9%

CC(C)CCCC(C)C1CCC2C3CCC4=CCCCC4(C)C3CCC12C (centres undefined)
inactive: [1] 4.6% | [2] 33% | [3] 27.8% | [4] 33.1% | [5] 2.45% | [6] 50.7%

O=C1C(O)C(c2ccccc2)c2ccccc2N1c1ccccc1 (centres undefined)
inactive: [1] 2.2% | [2] 5.35% | [3] 1.8% | [4] -5.9% | [5] -9.75% | [6] 15.1%

O=C(Nc1ccccc1)Oc1ccccc1C1CCCCC1
inactive: [1] 26.8% | [2] 2.4% | [3] 6% | [4] 16.8% | [5] -18.9% | [6] -20%

COc1ccc2[nH]c(Br)c(CCNC(C)=O)c2c1
inactive: [1] -25.6% | [2] -7.4% | [3] -16.9% | [4] 1.9% | [5] -4.55% | [6] -31.9%

Cc1cccc(CP(Cc2cccc(C)c2)CC2(Cp3c4ccccc4c4ccccc43)COC2)c1
inactive: [1] 18% | [2] -0.8% | [3] 33.4% | [4] 26.9% | [5] 31.6% | [6] 34.5%

CC1(c2ccc(C(O)c3ccccc3)s2)OCCO1 (centres undefined)
inactive: [1] 1.8% | [2] 7.3% | [3] 10.9% | [4] 12.9% | [5] 11.4% | [6] 15.6%

Cc1cc2nc(CCC(=O)O)c(=O)[nH]c2cc1C
inactive: [1] -22.4% | [2] -24.6% | [3] -4.05% | [4] 13.8% | [5] -24% | [6] -28.8%

NC(CCC(=O)NC(CSCNC(=O)Nc1ccc(Cl)cc1)C(=O)NCC(=O)O)C(=O)O (centres undefined)
inactive: [1] -5.15% | [2] 4.4% | [3] -1.65% | [4] -13.7% | [5] -3.85% | [6] 15.9%

CC1(O)CCC(O)CC1CC[N+](C)(C)[O-] (centres undefined)
inactive: [1] 7.35% | [2] 1.3% | [3] 8.8% | [4] 4.75% | [5] 3.3% | [6] 5.55%

Cc1nn2c(C(=O)O)nnc2s1
inactive: [1] -0.3% | [2] 5.25% | [3] 7.7% | [4] -21.8% | [5] -16.6% | [6] -13.8%

C/C(=N\N=C(/C)c1ccc(N)cc1)c1ccc(N)cc1
inactive: [1] 15.9% | [2] 5% | [3] 1.9% | [4] -3.3% | [5] 13.9% | [6] 9%

Cc1c(Cl)cccc1NC(=O)Oc1ccc(F)cc1Cl
inactive: [1] -1.4% | [2] -3.1% | [3] -2.3% | [4] 7.35% | [5] 17.6% | [6] -4.55%

CCOCCOC(=O)c1ccc(C(N)=NC)cc1
inactive: [1] 12.6% | [2] -1.2% | [3] 5.2% | [4] -8.15% | [5] 6.05% | [6] 5.8%

N=c1oc2cc(O)ccc2cc1C(=O)NCc1ccccc1
inactive: [1] 17.8% | [2] 27.4% | [3] -2.9% | [4] 20.4% | [5] -8.25% | [6] -7.15%

Cc1cc2c(cc1Cl)SC(NNc1cnc3ccccc3n1)=NS2(=O)=O
inactive: [1] 23.3% | [2] 21.6% | [3] 35.7% | [4] 20.2% | [5] 19.1% | [6] 4.8%

O=c1c2ccccc2c(=O)n2n1CC=CC2
inactive: [1] -6.45% | [2] -4.2% | [3] -1.75% | [4] -15.2% | [5] -2.75% | [6] -1.9%

CN(C)c1nc2oc(-c3ccccc3)c(-c3ccccc3)c2c2nncn12
inactive: [1] 9.65% | [2] 7.45% | [3] 2.9% | [4] 16.9% | [5] 12.1% | [6] -22.5%

CN(Cc1cnc2nc(N)nc(N)c2n1)c1ccc(C(=O)NC(CCCCN)C(=O)O)cc1 (centres undefined)
inactive: [1] -0.05% | [2] -9.4% | [3] -0.05% | [4] -15.8% | [5] -2.05% | [6] 30.9%

COC1=CC(=O)c2ccc3ccccc3c2C1=O
active: [1] 86.7% | [2] 90.4% | [3] 89.4% | [4] 88.8% | [5] 88.8% | [6] 86.5%

CCCCCCCCC(=O)OCC(=O)N(C)C
inactive: [1] 15.6% | [2] 8.8% | [3] 6.35% | [4] 13.3% | [5] 2.9% | [6] 9.4%

CC(C)C(Nc1ncnc2nc[nH]c12)C(=O)O (centres undefined)
inactive: [1] -25.6% | [2] -15.2% | [3] -6.65% | [4] -35.2% | [5] -23.2% | [6] -16.9%

Cc1ccc(NC(=O)COc2cc(Cl)c(Cl)cc2Cl)c([N+](=O)[O-])c1
inactive: [1] -28.9% | [2] -4.8% | [3] -11.8% | [4] -0.55% | [5] -0.2% | [6] -0.4%

CC1CCC(OC(=O)CC#N)CC1 (centres undefined)
inactive: [1] -2.15% | [2] -7.2% | [3] -2.3% | [4] 3.45% | [5] 2.35% | [6] -6.15%

Cc1cc(Cl)c(Cl)cc1NC(=O)C(Br)C(Br)c1ccccc1 (centres undefined)
inactive: [4] 68.7%
active: [1] 75.8% | [2] 71.3% | [3] 74.3% | [5] 78.5% | [6] 82.2%

CC(=O)NC1=NC(=O)/C(=C/Cc2cccs2)N1C
inactive: [1] 6.8% | [2] 16.1% | [3] 1.55% | [4] -5.55% | [5] -23.8% | [6] -25.4%

CC1(O)C(=O)N(Cc2ccccc2)c2ccccc21 (centres undefined)
inactive: [1] 25.6% | [2] -5% | [3] -5.2% | [4] -8.5% | [5] -10.4% | [6] 4.05%

Cc1cc2nc(NN)[nH]c2cc1C
inactive: [1] 5.15% | [2] 7.15% | [3] -17.5% | [4] -10% | [5] -26.4% | [6] 22.1%

O=C(O)COc1ccc(/C=C2\SC(=S)NC2=O)cc1
inactive: [1] -3.9% | [2] -8.3% | [3] 1.6% | [4] -36.5% | [5] 18.9% | [6] -12.2%

CC(=O)Oc1ccc(C(C)(C)C)cc1
inactive: [1] 10.7% | [2] -7.25% | [3] 1.55% | [4] -11.7% | [5] -4.1% | [6] 5.15%

COc1cccc(/C=N/O)c1OC
inactive: [1] 6.75% | [2] 4.25% | [3] 2.6% | [4] 8.55% | [5] -1.85% | [6] 2%

CC1CC(C)C2=NOS3=C2C1=NO3 (centres undefined)
inactive: [1] 43.3% | [2] 16.6% | [3] 36.1% | [4] 21.4% | [5] 28.4% | [6] 22.9%

CC1(C)N=C(N)NC(Nc2ccccc2)=N1
inactive: [1] -0.2% | [2] -6.5% | [3] -27.6% | [4] -26.9% | [5] -10.8% | [6] -0.05%

CCc1nnc(N)o1
inactive: [1] -14.8% | [2] 1.9% | [3] 0.95% | [4] -2.5% | [5] -13.7% | [6] -14.2%

N#C/C(=C\c1ccccc1)C(NO)Nc1ccccc1 (centres undefined)
inactive: [1] -31.1% | [2] -10.2% | [3] -1.4% | [4] 0.05% | [5] 6.65% | [6] -14.8%

O=C1OC(C2Cc3cc4c(cc3C2=O)CCC4)c2ccccc21 (centres undefined)
inactive: [1] -33.1% | [2] -25.4% | [3] -7.75% | [4] -2.55% | [5] -18.9% | [6] -13.4%

Cc1ccc(S(=O)(=O)C(Sc2ccccc2)=S=NC(C)(C)C)cc1
inactive: [4] 53.4%
active: [1] 89.8% | [2] 81.5% | [3] 89.3% | [5] 81.8% | [6] 91.8%
